# An excerpt weighted towards active compounds, which were near 12% of everything screened.
# L3MBTL1 inh: qHTS Assay for the Inhibitors of L3MBTL1 | Lethal(3)malignant brain tumor-like protein 1 (Homo sapiens), Q9Y468 | AlphaScreen L3MBTL1–H3K9me1 peptide binding | Potency, µM (top dose mostly 57.1 µM), most hits filed as inhibitors | 230,000 compounds, 0.66% hits; also: nearly all actives have a fitted effect of over 60% in size
#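 L3MBTL1 50 nM + b-AHA-H3(1-15)K9me1 75 nM, 30 min RT; compound added, 30 min RT; streptavidin donor/Ni-chelate acceptor beads 10 ug/mL each final, 30 min RT dark; AlphaScreen read.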
# Sfp inh: qHTS Assay for Inhibitors of Bacillus subtilis Sfp phosphopantetheinyl transferase (PPTase) | Potency, µM, most hits filed as inhibitors | 4'-phosphopantetheinyl transferase ffp (Bacillus subtilis), Q9F4F7 | 310,000 compounds, 3.5% hits | Biochemical Sfp PPTase activity, qHTS;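 also: the enzyme is Sfp with the accession as filed and its product quenches rhodamine fluorescence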
#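 Compounds were incubated with enzyme (final 15 nM) for 15 min at room temperature before substrate addition started the reaction. Fluorescence at 525 nm excitation, 598 nm emission was recorded immediately and after 30 minutes.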
# JMJD2A Tudor inh: qHTS Assay for Inhibitors of JMJD2A-Tudor Domain | Lysine-specific demethylase 4A (Homo sapiens), O75164 | AlphaScreen JMJD2A-Tudor / H3K4me3 peptide binding | Potency, µM (series often up to 114 µM), hits mostly inhibitors | 390,000 compounds, 4.4% hits | AID 504339, 2011; also: nearly all actives have a fitted effect of over 50% in size
# BAZ2B inh: qHTS Assay for Inhibitors of BAZ2B; Bromodomain adjacent to zinc finger domain protein 2B (Homo sapiens), Q9UIF8; AlphaScreen BAZ2B-H3K14Ac peptide displacement; Potency, µM (series often up to 114 µM), usual class: inhibitors; 360,000 compounds, 4.4% hits; also: nearly all actives have a fitted effect of over 60% in size
#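 Complex of BAZ2B and biotin-H3K14Ac (50 nM apiece) forms over 30 min at RT, then faces library compounds up to 110 uM for another 30 min; AlphaScreen beads added, 20 min dark incubation, luminescence read.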
# HP1b chromo inh: HTS for Inhibitors of HP1-beta Chromodomain Interactions with Methylated Histone Tails. Chromobox protein homolog 1 (Homo sapiens), P83916. AlphaScreen HP1-beta / biotin-H3K9me3 peptide binding. Potency, µM (highest dose often 114 µM), most hits filed as inhibitors. 390,000 compounds, 0.56% hits. AID 540317, 2011; also: nearly all actives have a fitted effect of over 70% in size
# Target sequence (P83916 whole entry, looked up): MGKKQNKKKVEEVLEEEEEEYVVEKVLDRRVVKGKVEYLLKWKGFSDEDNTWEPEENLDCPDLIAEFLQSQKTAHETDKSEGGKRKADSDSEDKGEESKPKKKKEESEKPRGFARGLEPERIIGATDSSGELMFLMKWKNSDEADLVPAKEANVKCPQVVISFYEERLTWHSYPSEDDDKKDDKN
#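 AlphaScreen: HP1-beta (50 nM) preformed 30 min with biotin-H3(1-18)K9me3 peptide (50 nM) in PBS pH 7.4, 0.01% Tween-20. Compound added for 30 min at RT, then streptavidin donor/nickel chelate acceptor beads (10 ug/mL) for 30 min.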
# G9a block: qHTS Assay for Inhibitors of Histone Lysine Methyltransferase G9a; G9a H3K9 monomethylation, AlphaScreen, 2 h; Potency, µM (highest dose often 102 µM), most hits filed as inhibitors; 350,000 compounds, 8.8% hits; AID 504332, 2011; also: nearly all actives have a fitted effect of over 75% in size
# Target sequence (Q96KQ7 913-1193 limits assumed): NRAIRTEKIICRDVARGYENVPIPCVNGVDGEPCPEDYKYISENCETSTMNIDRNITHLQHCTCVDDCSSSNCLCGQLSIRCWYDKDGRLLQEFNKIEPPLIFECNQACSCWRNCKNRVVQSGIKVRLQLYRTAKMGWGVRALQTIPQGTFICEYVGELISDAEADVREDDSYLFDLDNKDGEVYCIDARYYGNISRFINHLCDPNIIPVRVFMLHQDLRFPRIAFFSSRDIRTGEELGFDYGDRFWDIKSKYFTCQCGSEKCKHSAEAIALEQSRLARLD
#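 Enzyme 20 nM + cpd, 15 min RT; add b-H3K9 pep 500 nM / SAM 20 uM; 2 h RT; anti-H3K9me1 Ab 0.5 ug/mL + SA donor / anti-rabbit acceptor beads 20 ug/mL each, 10 min; AlphaScreen read.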
# Hits are given with their value; i = inactive; ? = inconclusive; nt = not tested or not shown; [ ] = another dose, or the depositor's remark. Calls follow the shape of the dose curve; as a rule, active = well fitted curve in the direction sought with a large enough effect; inconclusive = small, poorly fitted or top-dose-only effect, or another doubt; inactive = no such curve, though single readings can be large; an effect the other way counts as inactive or inconclusive.
SMILES,L3MBTL1 inh,Sfp inh,JMJD2A Tudor inh,BAZ2B inh,HP1b chromo inh,G9a block
Clc1ccccc1OCCCCN1CCCCC1,i,i,28µM,?,?,nt
CCC(=O)N1CCc2cc(CNC(=O)Nc3cc(C)ccc3C)ccc21,nt,nt,i,i,i,i
Cc1ccc(S(=O)(=O)Nc2ccc3c(c2)n(C)c(=O)n3C)c(C)c1,i,i,i,i,i,nt
O=C(Nc1nc2c(F)cc(F)cc2s1)c1ccco1,i,i,i,i,i,i
COc1ccc2c(c1)CCC1C2=NN(/C(C)=C\C(C)=O)C1c1ccc(F)cc1 (stereo unspecified),i,45µM,14µM,i,i,16µM
Cc1cc(NC(=O)c2ccc(C#N)cc2)n(-c2ccccn2)n1,i,i,i,i,i,45µM
Cc1cccc(-n2ncc(C(=O)N3CCN(Cc4ccccc4)CC3)c2C2CCN(C(=O)OC(C)(C)C)CC2)c1,nt,nt,i,i,i,i
O=C(NC1CCCC1)C(c1ccncc1)N(C(=O)c1csnn1)C1CCCC1 (stereo unspecified),i,56µM,i,i,i,i
COc1cccc(/C=C/C(=O)OCC(=O)Nc2cccc(S(=O)(=O)N3CCCCC3)c2)c1OC,i,i,i,i,i,71µM
OC1=C(O)c2nc3cc(C(F)(F)F)ccc3nc21,nt,50µM,i,i,i,?
N#C/C(=C\c1ccccc1[N+](=O)[O-])C(=O)NCc1ccccc1,i,i,i,i,i,nt
O=C(COC(=O)c1n[nH]c(=O)c2ccccc12)c1ccc(Br)cc1,i,i,i,i,i,i
Cc1ccc(NC(=O)c2c(NC(=O)C(F)(F)F)sc3c2CCCCC3)cc1,nt,nt,?,i,?,?
O=C(NC(=S)Nc1ccccc1)c1ccc(Br)o1,i[11.4 µM],i,i,i,i,?
CC(C)CC(=O)N1CCN(S(C)(=O)=O)CC1,i,i,i,i,i,i
Cc1ccc(Nc2nc(=O)c3cc([N+](=O)[O-])ccc3s2)cc1,nt,i,i,i,i,i
COc1ccc(OC)c(NC(=O)COCc2cc(-c3ccco3)on2)c1,nt,nt,i,i,i,i
CCN(CC)c1ccc(NC(=O)c2cc3c(OC)cccc3[nH]2)cc1,nt,i,15.8µM,20µM,44.7µM,8.91µM
CCOc1ccc(S(=O)(=O)N2CCOCC2)cc1NC(=O)c1ccc(N2CCCC2=O)cc1,i,nt,i,i,i,32µM
CCOC(=O)C1=C(C)NC(=O)NC1C (stereo unspecified),i[11.4 µM],i,i,i,i,i[12.7 µM]
O=C(Nc1ccc(NC(=O)C2CCCCC2)nc1)c1ccccn1,i,i,?,?,i,28.2µM
Cc1oc(-c2ccccc2)nc1CS(=O)CC(=O)N1CCc2ccccc2C1 (stereo unspecified),nt,50.1µM,i,i,i,22.4µM
CCc1ccc(NC(=O)CSc2nc3ccsc3c(=O)n2C(C)CC)cc1 (stereo unspecified),nt,nt,i,i,i,i
CCOc1ccc(-n2c(-c3ccc(Br)cc3)c[n+]3c2CCCCC3)cc1,nt,i,i,nt,i,1.1µM
O=C(Nc1nc(-c2ccccn2)cs1)c1ccccc1-n1cnnn1,20µM,16µM,?,22µM,i,10µM
SMILES,L3MBTL1 inh,Sfp inh,JMJD2A Tudor inh,BAZ2B inh,HP1b chromo inh,G9a block
COc1ccc(Br)cc1C1CC(=O)N2CN(C)CSC2=C1C#N (stereo unspecified),i,2.2µM,?,i,?,1.4µM
CC(C)OC(=O)CNc1n[nH]c(=S)[nH]c1=O,i,45µM,79µM,i,i,25µM
CC12CCC(=O)N1C(C(=O)Nc1cccc(S(=O)(=O)N3CCCCC3)c1)CS2 (stereo unspecified),i,nt,i,i,i,i
Cc1c(NC(=S)NC(=O)c2ccccc2)c(=O)n(-c2ccccc2)n1C,nt,nt,i,nt,i,nt
COc1ccccc1NC(=O)N(Cc1ccco1)Cc1cc2cc(C)cc(C)c2[nH]c1=O,i,i,?,?,i,45µM
CC(C)(C)c1nc(Sc2ncccc2[N+](=O)[O-])n[nH]1,i,i,i,i,i,i
CC(C)(C)OC(=O)N1CCC(c2c(C(=O)NCCN3CCOCC3)cnn2-c2ccc(F)cc2)CC1,nt,nt,i,i,i,i
O=C(O)c1cc2nccc(-c3ccco3)n2n1,nt,i,89.1µM,?,i,50.1µM
CC(=O)C1=C(O)C(=O)N(c2ccc(Br)cn2)C1c1cccc([N+](=O)[O-])c1 (stereo unspecified),nt,i,i,i,i,i[2.33 µM]
CCN(CC)CCN(C(=O)c1ccc2c(c1)OCCO2)c1nc2ccc(C)cc2s1,nt,i,?,35µM,i,79µM
Cc1ccccc1S(=O)(=O)N1CCN(S(=O)(=O)c2ccc3c(c2)OCCO3)CC1,nt,nt,i,nt,nt,nt
COc1ccc(CCN2C(=O)N(c3ccc(F)cc3)C(=O)C2CC(=O)Nc2ccccc2)cc1 (stereo unspecified),nt,nt,i,i,i,i
Cc1cccc(-c2nn3c(=O)cc(CN4CCN(C(=O)c5ccccc5Br)CC4)nc3s2)c1,nt,nt,i,i,i,i
C=CCn1c(=S)[nH]c2sc3c(c2c1=O)CCC3,i,i,i,i,i,3.2µM
O=[N+]([O-])c1ccc(Cl)c(S(=O)(=O)Nc2ccc(S(=O)(=O)N3CCOCC3)cc2)c1,nt,i,i,i,i,44.7µM
CC(C)OC(=O)C(C#N)c1nc2ccccc2nc1N1CCCC1 (stereo unspecified),i[11.4 µM],i,i,i,i,11µM
CCN(CC)c1ccc(NC(=O)c2ccc(Br)o2)c(C)c1,i,i,56µM,40µM,?,?
CC(C)C1=CC(=NS(=O)(=O)c2cccc([N+](=O)[O-])c2)C=C(C(C)C)C1=O,i,i,i,i,i,i
CNC(=O)c1ccc(-c2sc3nc(N4CCOCC4)c4c(c3c2N)CC(C)(C)OC4)o1,i,79µM,i,?,i,i[0.501 µM]
